Laboratory results as given in ChEMBL document CHEMBL1201862, “PubChem BioAssay data set” (2004).
About 2,100 (0.53%) of roughly 400,000 compounds were called active. About 14% were inconclusive and are not listed. The rule behind the calls is not given here. What follows is part of a selection rich in actives, with near analogues and random picks from the rest.

Target: Ataxin-2 (Homo sapiens) (UniProt Q99700)
Experiment: qHTS for Inhibitors of ATXN expression.
Type: functional

Chain of Ataxin-2 (Homo sapiens) (Q99700 whole entry): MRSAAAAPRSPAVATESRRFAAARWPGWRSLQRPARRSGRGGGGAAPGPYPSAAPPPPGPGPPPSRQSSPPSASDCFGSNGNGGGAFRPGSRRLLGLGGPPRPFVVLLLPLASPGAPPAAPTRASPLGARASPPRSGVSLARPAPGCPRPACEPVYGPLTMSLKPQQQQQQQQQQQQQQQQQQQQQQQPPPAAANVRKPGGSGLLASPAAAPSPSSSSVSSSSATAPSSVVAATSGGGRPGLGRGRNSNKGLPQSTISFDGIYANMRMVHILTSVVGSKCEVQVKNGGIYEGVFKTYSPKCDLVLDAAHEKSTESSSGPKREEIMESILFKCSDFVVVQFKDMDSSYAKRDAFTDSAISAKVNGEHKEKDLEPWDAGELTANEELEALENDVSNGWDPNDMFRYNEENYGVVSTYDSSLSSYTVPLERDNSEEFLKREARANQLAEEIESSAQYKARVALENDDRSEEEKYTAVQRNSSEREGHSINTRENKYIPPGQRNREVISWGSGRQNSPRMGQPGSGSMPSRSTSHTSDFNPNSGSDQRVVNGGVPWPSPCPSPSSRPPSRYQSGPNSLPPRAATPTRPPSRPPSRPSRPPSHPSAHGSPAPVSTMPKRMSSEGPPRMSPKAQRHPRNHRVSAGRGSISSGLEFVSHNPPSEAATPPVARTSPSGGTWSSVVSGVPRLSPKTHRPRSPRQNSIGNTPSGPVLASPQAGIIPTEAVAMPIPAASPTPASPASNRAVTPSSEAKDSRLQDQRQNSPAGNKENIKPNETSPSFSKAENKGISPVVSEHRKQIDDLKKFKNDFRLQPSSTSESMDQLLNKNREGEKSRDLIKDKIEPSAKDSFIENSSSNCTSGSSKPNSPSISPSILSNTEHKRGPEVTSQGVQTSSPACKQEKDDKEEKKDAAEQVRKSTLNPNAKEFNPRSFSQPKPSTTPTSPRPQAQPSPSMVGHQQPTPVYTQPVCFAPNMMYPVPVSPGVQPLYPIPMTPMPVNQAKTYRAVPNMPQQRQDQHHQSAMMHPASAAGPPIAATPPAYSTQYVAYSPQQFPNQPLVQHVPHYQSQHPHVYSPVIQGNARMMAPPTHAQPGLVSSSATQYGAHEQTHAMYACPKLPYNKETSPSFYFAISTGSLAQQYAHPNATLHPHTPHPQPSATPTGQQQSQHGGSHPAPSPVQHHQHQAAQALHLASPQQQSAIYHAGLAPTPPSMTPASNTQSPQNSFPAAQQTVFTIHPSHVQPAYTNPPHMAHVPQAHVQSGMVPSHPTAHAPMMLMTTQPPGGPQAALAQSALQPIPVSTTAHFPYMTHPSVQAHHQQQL

Question: How did the Potency turn out when `Cc1cc(OC(C)C(=O)NC2CC(C)(C)NC(C)(C)C2)c2c(C)c(C)c(=O)oc2c1` (configuration not stated) was run?
Answer: Its Potency is “inactive”.

Question: How did the Potency turn out when `CC(=O)Nc1nc2n(n1)C(c1ccccc1)C=C(c1ccccc1)N2` (configuration not stated) was run?
Answer: The Potency was “inactive”.

Question: For `CCn1c(C)nc2cc(C(=O)N/N=C(\C)c3ccccc3O)ccc21`, which Potency is on record?
Answer: Its Potency is “inactive”.

Question: With `NC(c1csc(Nc2ccc(C(=O)c3ccccc3)cc2)n1)C1CCCCC1` (configuration not stated) as the compound, how does the Potency read?
Answer: The Potency was 31.6 µM (active).

Question: Which Potency does the source give for `CCN(CCCn1c(=S)[nH]c2ccc(N3CCOCC3)cc2c1=O)c1ccccc1` here?
Answer: The Potency was “inactive”.

Question: For `CC(C)NCCCCOc1cccc(Br)c1`, which Potency is on record?
Answer: Its Potency is “inactive”.

Question: Which Potency does the source give for `CCNS(=O)(=O)c1ccc(CCC(=O)N2CCc3ccccc3C2)cc1` here?
Answer: The Potency was “inactive”.

Question: Which Potency does the source give for `CSc1nsc(SCC(=O)Nc2ccccc2C(N)=O)n1` here?
Answer: The Potency was “inactive”.

Question: How did the Potency turn out when `Nn1c(Cc2ccccc2)nc2ccccc2c1=O` was run?
Answer: The Potency was “inactive”.

Question: How did the Potency turn out when `Cn1c(SC2=CS(=O)(=O)c3ccccc32)nc2ccccc21` was run?
Answer: The Potency was 15.8 µM (active).

Question: For `COc1ccc(-c2nc3ccccc3c(=O)n2CCOc2c(C)cccc2C)cc1`, which Potency is on record?
Answer: The Potency was “inactive”.

Question: `CCn1nc(NC(=O)C(C)C)c2cc3cccc(C)c3nc21` was tested. Which Potency did it give?
Answer: Its Potency is “inactive”.

Question: For `C/C(=N\NC(=O)c1nc2ccccn2c1C)c1cc2ccccc2o1`, which Potency is on record?
Answer: The Potency was “inactive”.

Question: For `COc1ccc(Cl)cc1NC(=O)CNC(c1ccccc1)c1ccccc1`, which Potency is on record?
Answer: Its Potency is “inactive”.

Question: For `CCc1ccc(CNCc2c(C(=O)O)n(Cc3ccc(C)cc3)c3cc(C)ccc23)cc1`, which Potency is on record?
Answer: The Potency was 31.6 µM (active).

Question: `O=C(c1ccccc1)C1Oc2ccccc2C2CC(c3cccs3)=NN12` (configuration not stated) was tested. Which Potency did it give?
Answer: The Potency was “inactive”.

Question: Which Potency does the source give for `Cc1ccc2[nH]c(SCC(=O)c3ccc(O)cc3O)nc2c1` here?
Answer: Its Potency is “inactive”.

Question: `CC(C)CC(COCc1cccc(Cl)c1)N1CCN(C(=O)c2ccc(C(F)(F)F)cc2)CCC1=O` (configuration not stated) was tested. Which Potency did it give?
Answer: Its Potency is 39.8 µM (active).

Question: `COc1cc(/C=C2\SC(c3ccccc3)=NC2=O)cc(Cl)c1O` was tested. Which Potency did it give?
Answer: Its Potency is “inactive”.

Question: `COc1ccccc1Cc1c(-c2ccc(OC)c(OC)c2)nc2c3ccccc3ccn12` was tested. Which Potency did it give?
Answer: The Potency was 39.8 µM (active).

Question: How did the Potency turn out when `O=C(OCn1ncc(Cl)c(Cl)c1=O)c1ccccc1Cl` was run?
Answer: Its Potency is 15.8 µM (active).

Question: How did the Potency turn out when `Nc1ccc(/N=N\c2ccccc2)c(N)n1` was run?
Answer: Its Potency is “inactive”.

Question: Which Potency does the source give for `CN(C(=O)COC(=O)c1cccnc1O)C1CCCCC1` here?
Answer: The Potency was “inactive”.

Question: With `S=C(c1ccc(-c2ccc(Br)cc2)o1)N1CCCCC1` as the compound, how does the Potency read?
Answer: The Potency was “inactive”.

Question: How did the Potency turn out when `CCCN(CCC)S(=O)(=O)c1ccc(C(=O)OCCN2C(=O)c3cccc4c(N5CCOCC5)ccc(c34)C2=O)cc1` was run?
Answer: The Potency was “inactive”.

Question: Which Potency does the source give for `NCC12CC3CC(C1)CC(c1ccc(Cl)cc1)(C3)C2` here?
Answer: Its Potency is 44.7 µM (active).

Question: Which Potency does the source give for `CC(OC(=O)c1ccc([N+](=O)[O-])s1)C(=O)NC1CCCCC1C` (configuration not stated) here?
Answer: The Potency was “inactive”.

Question: For `N=c1c(C(=O)NC2CCCC2)cc2c(=O)n3ccccc3nc2n1Cc1ccccc1`, which Potency is on record?
Answer: Its Potency is “inactive”.

Question: Which Potency does the source give for `Cc1ccc(C(=O)NNC(=O)COC(=O)COc2ccccc2C#N)cc1` here?
Answer: The Potency was “inactive”.

Question: For `Cc1cccc(OCC(O)Cn2c(=N)n(CCN3CCCCC3)c3ccccc32)c1` (configuration not stated), which Potency is on record?
Answer: Its Potency is 39.8 µM (active).

Question: Which Potency does the source give for `O=C(Cn1[nH]c(=O)c2ccccc2c1=O)OCC(=O)c1ccc(F)c(F)c1` here?
Answer: The Potency was “inactive”.

Question: How did the Potency turn out when `Cc1nnc(SC(=O)N2c3ccccc3Sc3ccccc32)s1` was run?
Answer: Its Potency is 25.1 µM (active).

Question: `Brc1ccccc1-c1nnc(SCc2nc3ccccc3s2)o1` was tested. Which Potency did it give?
Answer: Its Potency is “inactive”.

Question: `O=C(OC1C2CCC1C1CN(CCc3ccccc3)CC12)c1ccccc1` (configuration not stated) was tested. Which Potency did it give?
Answer: Its Potency is 31.6 µM (active).

Question: For `Cc1c(Cl)cccc1-c1ccc(/C=C(\C#N)c2nc3ccccc3[nH]2)o1`, which Potency is on record?
Answer: The Potency was “inactive”.

Question: `CCCCOC(=O)c1ccc(NC(=O)/C(C#N)=C/c2ccc(-c3ccccc3)o2)cc1` was tested. Which Potency did it give?
Answer: The Potency was “inactive”.

Question: Which Potency does the source give for `O=[N+]([O-])c1ccc(C2=CSC3=NCCN23)cc1` here?
Answer: Its Potency is “inactive”.

Question: With `CCCc1nc2c3ccccc3ccn2c1Cc1ccccc1` as the compound, how does the Potency read?
Answer: Its Potency is 22.4 µM (active).

Question: With `COc1ccc(CCNC(=O)C(=O)NCC2OCCN2S(=O)(=O)c2ccc(OC)c(OC)c2)cc1` (configuration not stated) as the compound, how does the Potency read?
Answer: Its Potency is “inactive”.

Question: With `COc1ccc(N2C3=C(C(=O)CC(C)(C)C3)C(c3cnn(C)c3)C3=C2CC(C)(C)CC3=O)cc1` as the compound, how does the Potency read?
Answer: Its Potency is “inactive”.

Question: With `O=C(Nc1ccc2nc3n(c(=O)c2c1)CCCCC3)c1c(F)ccc([N+](=O)[O-])c1F` as the compound, how does the Potency read?
Answer: Its Potency is 8.91 µM (active).

Question: Which Potency does the source give for `Cc1ccc(S(=O)(=O)N[C@@H](Cc2ccccc2)C(=O)N2CCC[C@@H]2C(=O)O)cc1` here?
Answer: The Potency was “inactive”.

Question: With `Cn1cc(/C=C/c2cc[n+](C)cc2)c2cc(F)ccc21` as the compound, how does the Potency read?
Answer: Its Potency is “inactive”.

Question: Which Potency does the source give for `COc1ccccc1CCNC(=O)C(=O)NCC1OCCN1S(=O)(=O)c1ccc([N+](=O)[O-])cc1` (configuration not stated) here?
Answer: Its Potency is “inactive”.

Question: With `CC(=O)Nc1ccc(N2C(=O)c3cccc4c(O)ccc(c34)C2=O)cc1` as the compound, how does the Potency read?
Answer: The Potency was “inactive”.

Question: For `COc1ccc(CC2(CO)CCN(Cc3ccc4c(c3)CCO4)CC2)cc1`, which Potency is on record?
Answer: Its Potency is “inactive”.

Question: How did the Potency turn out when `COc1ccc(NC(=O)c2sc3nc(N4CCOCC4)c4c(c3c2N)CCCC4)cc1` was run?
Answer: Its Potency is “inactive”.

Question: How did the Potency turn out when `CCn1c(/C=C/c2c[nH]c3ccccc23)nc2ccccc2c1=O` was run?
Answer: Its Potency is “inactive”.

Question: `Cn1c(=O)c2nc3ccc(NC(=O)C(F)(F)F)cc3nc2n(C)c1=O` was tested. Which Potency did it give?
Answer: Its Potency is “inactive”.

Question: Which Potency does the source give for `Cc1ccc2[nH]c(NC3=NC(=O)c4ccccc43)nc2c1` here?
Answer: Its Potency is “inactive”.

Question: With `Cc1nc2nc(C)n(CCN3CCOCC3)c(=O)c2c(-c2cccc([N+](=O)[O-])c2)c1C(=O)CCCCCCCCCCN1CCC(c2ccccc2)(c2ccccc2)CC1` as the compound, how does the Potency read?
Answer: The Potency was 13.4 µM (active).

Question: Which Potency does the source give for `O=C(Oc1cccc2cccnc12)c1cccc(N2C(=O)C3C4CCC(C4)C3C2=O)c1` (configuration not stated) here?
Answer: Its Potency is “inactive”.

Question: For `Cc1ccc(-c2nc3ccccc3c(=O)o2)cc1`, which Potency is on record?
Answer: The Potency was “inactive”.

Question: For `CC(=O)Oc1ccc(N2C(=O)c3cccc4c([N+](=O)[O-])ccc(c34)C2=O)cc1`, which Potency is on record?
Answer: The Potency was “inactive”.

Question: `C[C@H]1CCCCO[C@@H](CN(C)S(=O)(=O)c2ccc(Cl)cc2)[C@@H](C)CN([C@@H](C)CO)C(=O)c2cc(NS(=O)(=O)c3ccccc3)ccc2O1` was tested. Which Potency did it give?
Answer: The Potency was 31.6 µM (active).

Question: With `CCN(CC)c1ccc2cc(C(=O)NNC(=O)c3ccc(S(=O)(=O)N4CCCCC4)cc3)c(=O)oc2c1` as the compound, how does the Potency read?
Answer: Its Potency is “inactive”.

Question: With `O=C(NCc1ccccc1Cl)C1CCCO1` (configuration not stated) as the compound, how does the Potency read?
Answer: Its Potency is “inactive”.

Question: How did the Potency turn out when `CCNc1nc(-c2sc(NC(=O)C(C)(C)C)nc2C)c(-n2cc(-c3ccccc3)nn2)s1` was run?
Answer: Its Potency is 15.8 µM (active).

Question: Which Potency does the source give for `Clc1ccc2c(N/N=C/c3cccc(Br)c3)ccnc2c1` here?
Answer: Its Potency is 25.1 µM (active).

Question: Which Potency does the source give for `CC1C(=O)N(Cc2cn(CCC3OCCO3)nn2)CCS(=O)(=O)N1Cc1ccc(-c2ccc(Cl)c(Cl)c2)cc1` (configuration not stated) here?
Answer: Its Potency is 31.6 µM (active).

Question: How did the Potency turn out when `CCC(C)NC(=O)CN1C(=O)c2cccc3cccc1c23` (configuration not stated) was run?
Answer: Its Potency is “inactive”.

Question: `CN(/N=C/c1ccc(Br)o1)C1=NS(=O)(=O)c2ccccc21` was tested. Which Potency did it give?
Answer: Its Potency is “inactive”.

Question: `COc1ccc(-c2nc3ccc(C)cn3c2Cc2ccc(C)cc2)cc1OC` was tested. Which Potency did it give?
Answer: Its Potency is 20 µM (active).

Question: For `COc1ccc(C2CC(c3ccc(C(F)(F)F)cc3)=NN2c2ccc(S(N)(=O)=O)cc2)cc1` (configuration not stated), which Potency is on record?
Answer: The Potency was “inactive”.

Question: With `O=C(COC(=O)COc1cccc(C(F)(F)F)c1)Nc1ccc(N2CCOCC2)cc1` as the compound, how does the Potency read?
Answer: Its Potency is “inactive”.

Question: How did the Potency turn out when `O=C1OCCN1C(=O)[C@H]1[C@H](c2ccc(F)cc2)C(c2ccccc2)=NN1c1ccccc1` was run?
Answer: Its Potency is “inactive”.

Question: For `CC(C)C[C@H](NC(=O)c1[nH]cnc1C(=O)N[C@H](C)c1ccccc1)C(=O)OC(C)(C)C`, which Potency is on record?
Answer: Its Potency is 39.8 µM (active).
